The values below come from PubChem BioAssay (NCI).

Each structure is given as a SMILES string. This is part of a sample that, as a whole, favours compounds with a hit. Of some 83,000 tested, about 20% had one in any assay.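 Activity criterion: percent growth below 10, measured after cells in 96-well plates were exposed to a single compound concentration for 48 hours.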 Unmarked numbers belong to inactive results. Activity calls are given as the source filed them.

Among the test systems are SK-MEL-2 melanoma; EKVX NSCLC; SN12C renal; TK-10 renal; ACHN renal; CAKI-1 renal; A498 renal; CCRF-CEM leukemia; MOLT-4 leukemia; SR leukemia; RPMI-8226 leukemia; OVCAR-8 ovarian; OVCAR-5 ovarian; OVCAR-4 ovarian; SK-OV-3 ovarian; IGROV1 ovarian; OVCAR-3 ovarian; HS 578T breast; NCI/ADR-RES ovarian.
Holding throughout (test): NCI-60 one-dose screen, 48 h (100 = growth as untreated, 0 = no growth, -100 = all killed)
Common to all, as to settings: 10 µM unless noted

As for `CC(C)N(Cc1ccccc1)c1c(S)ssc1=S`, the growth with SK-MEL-2 melanoma was 7.27% (active); with EKVX NSCLC, 5.44% (active); with SN12C renal, 11%; in the experiment on TK-10 renal it was 37.1%; with ACHN renal, 5.95% (active); in the experiment on CAKI-1 renal it was -2.48% (active). Moreover, the growth with A498 renal is -7.36% (active); in the experiment with CCRF-CEM leukemia it was -81.6% (active); with MOLT-4 leukemia it was 0.0865% (active); in the experiment with SR leukemia, 2.98% (active); with RPMI-8226 leukemia, -65.4% (active); with OVCAR-8 ovarian, 14.7%. In addition, the growth was 14.1% with OVCAR-5 ovarian; -2.68% (active) in the experiment with OVCAR-4 ovarian; 11.7% with SK-OV-3 ovarian; -39.4% (active) in the experiment with IGROV1 ovarian; 28.1% with OVCAR-3 ovarian; 6.03% (active) in the experiment with HS 578T breast. Also, the growth with NCI/ADR-RES ovarian is 15.9%.
For `COc1cc(/C=C/C(=O)CC(=O)/C=C/c2ccc(OC(=O)CCNC34CC5CC(CC(C5)C3)C4)c(OC)c2)ccc1OC(=O)CCNC12CC3CC(CC(C3)C1)C2`, the growth was 11.7% in the experiment on SK-MEL-2 melanoma; 21.6% in the experiment with EKVX NSCLC; 23.8% in the experiment with SN12C renal; 70% in the experiment with TK-10 renal; 79.2% in the experiment with ACHN renal; 49.1% in the experiment with CAKI-1 renal. Moreover, the growth was 83.4% in the experiment with A498 renal; -23.5% (active) in the experiment with CCRF-CEM leukemia; -25.1% (active) in the experiment on MOLT-4 leukemia; -30.4% (active) with RPMI-8226 leukemia; 14.7% in the experiment with OVCAR-8 ovarian; 51.8% in the experiment on OVCAR-5 ovarian. Moreover, the growth in the experiment with OVCAR-4 ovarian was 65.3%; in the experiment with SK-OV-3 ovarian it was 63.8%; in the experiment on IGROV1 ovarian it was 6.65% (active); in the experiment on OVCAR-3 ovarian, -7.82% (active); in the experiment on HS 578T breast, 19.3%; in the experiment on NCI/ADR-RES ovarian, 78.4%.
`Cn1cnc([N+](=O)[O-])c1Sc1nc(N)nc2nc[nH]c12`: the growth with SK-MEL-2 melanoma is 17.8%; with EKVX NSCLC, 27.9%; in the experiment on SN12C renal, 43.6%; in the experiment with TK-10 renal it was 38.5%; in the experiment with ACHN renal, 72.7%; in the experiment on CAKI-1 renal, 38.4%. The growth is 43.6% with A498 renal; 13.5% in the experiment on CCRF-CEM leukemia; 11.3% with MOLT-4 leukemia; 10.5% in the experiment with SR leukemia; -19.5% (active) in the experiment on RPMI-8226 leukemia; 29.5% in the experiment on OVCAR-8 ovarian. For the same molecule, the growth in the experiment with OVCAR-5 ovarian was 28.7%; in the experiment with OVCAR-4 ovarian, 42.8%; in the experiment with SK-OV-3 ovarian it was 2.59% (active); in the experiment with IGROV1 ovarian, -13.1% (active); in the experiment on OVCAR-3 ovarian, 22.7%; in the experiment on HS 578T breast, 65.6%. For the same molecule, the growth in the experiment on NCI/ADR-RES ovarian was 32.4%.
Regarding `[N-]=[N+]=NCc1cccc(/C(O)=C/C(=O)C(=O)O)c1`, the growth in the experiment on SK-MEL-2 melanoma is 72.8%; with EKVX NSCLC it was 120%; in the experiment with SN12C renal, 90.4%; in the experiment on TK-10 renal it was 107%; in the experiment with ACHN renal, 107%; in the experiment on CAKI-1 renal, 131%. The growth in the experiment on A498 renal is 108%; with CCRF-CEM leukemia, 75.2%; in the experiment on MOLT-4 leukemia, -100% (active); with RPMI-8226 leukemia, 90.7%; in the experiment with OVCAR-8 ovarian, 79.4%; in the experiment on OVCAR-5 ovarian it was 63.5%. Besides, the growth in the experiment on OVCAR-4 ovarian was 94.9%; in the experiment with SK-OV-3 ovarian it was 107%; in the experiment on OVCAR-3 ovarian it was 126%; in the experiment on HS 578T breast it was 82.6%; in the experiment on NCI/ADR-RES ovarian it was 78.6%.
Turning to `O=C(COc1cccc(/C=C2\Oc3ccc4ccccc4c3C2=O)c1)c1ccc([N+](=O)[O-])cc1`, the growth in the experiment with SK-MEL-2 melanoma is 44.3%; in the experiment on EKVX NSCLC, 85.4%; with SN12C renal it was 98.2%; in the experiment with TK-10 renal, 99.9%; in the experiment with ACHN renal, 98.4%; with CAKI-1 renal, 69.3%. Besides, the growth was 108% in the experiment on A498 renal; 35.7% with CCRF-CEM leukemia; 32% in the experiment with MOLT-4 leukemia; 3.73% (active) in the experiment on SR leukemia; 79.9% in the experiment on RPMI-8226 leukemia; 97.6% in the experiment with OVCAR-8 ovarian. The growth in the experiment on OVCAR-5 ovarian is 100%; in the experiment with OVCAR-4 ovarian it was 81.8%; with SK-OV-3 ovarian it was 88.9%; with OVCAR-3 ovarian it was 103%; in the experiment with HS 578T breast, 93.1%; with NCI/ADR-RES ovarian it was 102%.
With `CC(=O)c1ccccc1NC(=O)C(C)(c1ccccc1)c1ccccc1`, the growth was 70% in the experiment on SK-MEL-2 melanoma; 92.7% in the experiment on EKVX NSCLC; 108% with SN12C renal; 110% with TK-10 renal; 83.7% in the experiment with ACHN renal; 108% in the experiment with CAKI-1 renal. The growth in the experiment on A498 renal was -17.9% (active); in the experiment with CCRF-CEM leukemia, 77.4%; in the experiment on MOLT-4 leukemia it was 62%; with SR leukemia, 65.9%; in the experiment on RPMI-8226 leukemia it was 57.3%; in the experiment on OVCAR-8 ovarian, 90.2%. Besides, the growth was 91.3% with OVCAR-5 ovarian; 97.9% in the experiment with OVCAR-4 ovarian; 103% with SK-OV-3 ovarian; 101% in the experiment on IGROV1 ovarian; 103% with OVCAR-3 ovarian; 34.3% in the experiment with HS 578T breast. Further, the growth in the experiment on NCI/ADR-RES ovarian was 63.8%.
Take `COc1cc(/C=C/C(=O)C(C(=O)/C=C/c2ccc(OC(=O)CCNc3nnc(C)s3)c(OC)c2)C(=O)CCNc2nnc(C)s2)ccc1OC(=O)CCNc1nnc(C)s1`: the growth in the experiment on SK-MEL-2 melanoma was 13.2%; with EKVX NSCLC, 21.9%; with SN12C renal it was -33.9% (active); in the experiment on TK-10 renal it was 29.4%; in the experiment with ACHN renal it was -21.4% (active); in the experiment with CAKI-1 renal, -3.62% (active). Moreover, the growth in the experiment on A498 renal is 49.7%; in the experiment with MOLT-4 leukemia, -27.9% (active); in the experiment with RPMI-8226 leukemia, -75.2% (active); with OVCAR-8 ovarian it was 7.54% (active); with OVCAR-5 ovarian, 37.1%; in the experiment on OVCAR-4 ovarian, 35.9%. The growth in the experiment on SK-OV-3 ovarian is 45.4%; in the experiment on IGROV1 ovarian it was -37.6% (active); in the experiment with OVCAR-3 ovarian, 2.15% (active); in the experiment on HS 578T breast, 18.2%; in the experiment with NCI/ADR-RES ovarian, 31.8%.
